Results on eleven compounds are retold here after ChEMBL document CHEMBL3988442, “University of Dundee, Small-Polar-MMV Screening Library” (2021).

What all share (parameters): scale not given: direction of the effect not stated beside the values
In assay [1] the target is Protein translocase subunit SecA (Escherichia coli (strain K12)) (UniProt P10408). Kind of assay: Assay to Identify E. coli SecA ATPase Inhibitors. In kind it is functional. Particulars: 30 µM.
In assay [2] the target is T1, Ubiquitin-activating enzyme e1, putative (Leishmania donovani (strain BPK282A1)) (UniProt E9BSI1).
T1 sequence (whole entry): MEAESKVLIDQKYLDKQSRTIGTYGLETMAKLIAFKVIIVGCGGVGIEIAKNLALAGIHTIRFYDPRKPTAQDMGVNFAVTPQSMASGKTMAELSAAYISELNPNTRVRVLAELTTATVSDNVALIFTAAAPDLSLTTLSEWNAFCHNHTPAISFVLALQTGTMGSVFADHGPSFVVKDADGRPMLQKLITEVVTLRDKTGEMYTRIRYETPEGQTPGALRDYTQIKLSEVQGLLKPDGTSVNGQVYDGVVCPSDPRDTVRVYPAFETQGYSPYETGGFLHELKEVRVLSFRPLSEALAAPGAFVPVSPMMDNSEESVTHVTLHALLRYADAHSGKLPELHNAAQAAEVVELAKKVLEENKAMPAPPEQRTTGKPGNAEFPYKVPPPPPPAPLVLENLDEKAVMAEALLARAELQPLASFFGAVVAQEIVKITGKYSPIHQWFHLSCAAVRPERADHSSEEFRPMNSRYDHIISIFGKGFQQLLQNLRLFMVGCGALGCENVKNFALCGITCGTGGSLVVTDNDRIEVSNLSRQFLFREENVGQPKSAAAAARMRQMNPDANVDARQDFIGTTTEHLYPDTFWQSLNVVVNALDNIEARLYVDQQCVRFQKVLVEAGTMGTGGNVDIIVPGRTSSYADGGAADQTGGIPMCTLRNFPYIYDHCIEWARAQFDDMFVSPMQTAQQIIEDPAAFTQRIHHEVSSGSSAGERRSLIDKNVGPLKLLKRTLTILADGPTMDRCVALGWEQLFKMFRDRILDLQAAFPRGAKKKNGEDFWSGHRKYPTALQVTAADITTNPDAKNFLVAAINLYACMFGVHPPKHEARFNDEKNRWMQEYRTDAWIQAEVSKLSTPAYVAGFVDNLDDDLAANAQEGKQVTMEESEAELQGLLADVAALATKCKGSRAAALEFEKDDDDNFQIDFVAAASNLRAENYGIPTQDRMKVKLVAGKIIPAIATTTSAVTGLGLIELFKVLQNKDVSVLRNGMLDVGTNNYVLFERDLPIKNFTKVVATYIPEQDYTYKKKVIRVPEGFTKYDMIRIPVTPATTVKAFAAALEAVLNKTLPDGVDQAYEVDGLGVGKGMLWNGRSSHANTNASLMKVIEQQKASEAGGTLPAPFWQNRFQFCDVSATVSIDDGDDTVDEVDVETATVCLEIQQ
Kind of assay: Leishmania donovani Ubiquitin Activating Enzyme (LdE1). In kind it is functional. Particulars: 30 µM.

For assay [3], the target named is AMP-activated protein kinase, AMPK (Homo sapiens) (UniProt P54646+O43741+P54619+Q9UGJ0+Q9Y478+Q13131+Q9UGI9). Kind of assay: AMP-dependent Kinase enzyme assay. An in vitro enzyme assay that detects ADP turnover that is directly proportional to AMPK activity. This uses naive AMPK that is activated during the assay with MK-8722. The assay is classed as functional. As to conditions: 30 µM.

The target of assay [4] is Sialic acid-binding Ig-like lectin 9 (Homo sapiens) (UniProt Q9Y336). Kind of assay: Hs-Siglec9 ALPHAscreen SOP 20170721. Particulars: 10 µM.
The test system of assay [5] is Trypanosoma cruzi. Kind of assay: Trypanosoma cruzi phosphomannomutase and mannose-1-phosphate guanylyltransferase assay. In kind it is functional. As to conditions: 10 µM.
Assay [6] deals with T2, Arginase-2, mitochondrial (Homo sapiens) (UniProt P78540).
T2 sequence (whole entry): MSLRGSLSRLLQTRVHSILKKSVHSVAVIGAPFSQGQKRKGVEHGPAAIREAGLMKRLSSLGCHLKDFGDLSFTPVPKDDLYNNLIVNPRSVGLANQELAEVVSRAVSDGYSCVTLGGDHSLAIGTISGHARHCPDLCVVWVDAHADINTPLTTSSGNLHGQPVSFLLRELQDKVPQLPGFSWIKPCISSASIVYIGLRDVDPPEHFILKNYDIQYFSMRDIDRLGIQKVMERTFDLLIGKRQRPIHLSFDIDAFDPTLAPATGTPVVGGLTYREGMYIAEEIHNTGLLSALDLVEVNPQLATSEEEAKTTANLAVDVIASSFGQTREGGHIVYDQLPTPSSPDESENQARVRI
Kind of assay: in vitro enzyme assay to detect the production of urea directly proportional to the activity of Arginase II. Further: in the data most compounds retested in dose-response had high values. In kind it is functional. Particulars: 33.3 µM.

For assay [7], the target named is T3, Proteasome subunit beta (Trypanosoma cruzi) (UniProt O96673).
T3 sequence (whole entry): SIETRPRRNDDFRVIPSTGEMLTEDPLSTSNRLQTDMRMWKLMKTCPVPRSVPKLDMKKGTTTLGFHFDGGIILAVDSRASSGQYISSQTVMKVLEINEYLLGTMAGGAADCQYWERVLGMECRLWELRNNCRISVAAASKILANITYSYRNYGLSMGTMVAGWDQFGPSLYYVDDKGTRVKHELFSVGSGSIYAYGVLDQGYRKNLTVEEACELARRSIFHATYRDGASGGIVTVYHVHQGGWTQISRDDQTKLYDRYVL
Kind of assay: Trypanosoma cruzi proteasome chymotrypsin-like activity (TcProtChymo) assay. Further: in the data most compounds retested in dose-response had high values. As to conditions: 9.37 µM. The assay is classed as functional.

The species entered for assay [8] is Homo sapiens. Kind of assay: To identify inhibition of the IFN signalling (Jak-Stat) pathway via expression of an eGFP reporter gene under the control of an IFN-stimulated response element (ISRE) containing MxA promoter. As to conditions: 30 µM. In kind it is functional.
Assay [9] deals with T4, Tyrosyl-tRNA synthetase, putative (Trypanosoma cruzi (strain CL Brener)) (UniProt Q4DSP6).
T4 sequence (whole entry): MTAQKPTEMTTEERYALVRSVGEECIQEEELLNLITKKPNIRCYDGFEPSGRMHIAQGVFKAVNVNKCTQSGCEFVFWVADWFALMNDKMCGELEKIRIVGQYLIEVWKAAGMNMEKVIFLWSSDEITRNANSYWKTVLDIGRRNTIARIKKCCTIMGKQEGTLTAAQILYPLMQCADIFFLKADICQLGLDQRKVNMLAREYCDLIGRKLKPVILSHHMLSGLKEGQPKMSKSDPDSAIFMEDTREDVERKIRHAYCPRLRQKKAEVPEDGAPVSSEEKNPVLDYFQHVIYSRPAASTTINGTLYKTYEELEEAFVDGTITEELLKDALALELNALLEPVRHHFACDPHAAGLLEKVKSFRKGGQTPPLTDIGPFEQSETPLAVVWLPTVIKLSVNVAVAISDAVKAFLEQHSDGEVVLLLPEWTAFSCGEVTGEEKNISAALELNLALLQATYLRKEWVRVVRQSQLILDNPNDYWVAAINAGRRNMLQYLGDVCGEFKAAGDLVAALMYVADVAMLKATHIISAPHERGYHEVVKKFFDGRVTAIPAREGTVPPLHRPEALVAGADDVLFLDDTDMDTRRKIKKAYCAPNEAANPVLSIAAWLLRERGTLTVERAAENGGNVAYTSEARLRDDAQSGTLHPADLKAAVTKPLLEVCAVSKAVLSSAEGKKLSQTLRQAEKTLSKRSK
Kind of assay: Trypanosoma cruzi tyrosyl tRNA synthetase (TcYRS) _High Tyrosine SOP. Further: in the data most compounds retested in dose-response had high values. Particulars: 30 µM. The assay is classed as functional.

For assay [10], the target named is T4, Tyrosyl-tRNA synthetase, putative (Trypanosoma cruzi (strain CL Brener)). Kind of assay: Trypanosoma cruzi tyrosyl tRNA synthetase (TcYRS) SOP. The assay is classed as functional. Particulars: 30 µM.
The target in assay [11] is Chromo domain-containing protein 1 (Saccharomyces cerevisiae (strain ATCC 204508 / S288c) (Baker's yeast)) (UniProt P32657). Kind of assay: ScCHD-1 Enzyme Inhibition Assay. Further: in the data most compounds retested in dose-response had high values. The assay is classed as functional. Particulars: 30 µM.

Each structure is given as a SMILES string. For some of these results: Entries with a potency or affinity are not part of this list.

Chain of Chromo domain-containing protein 1 (Saccharomyces cerevisiae (strain ATCC 204508 / S288c) (Baker's yeast)) (P32657 whole entry, the tested form may be a part): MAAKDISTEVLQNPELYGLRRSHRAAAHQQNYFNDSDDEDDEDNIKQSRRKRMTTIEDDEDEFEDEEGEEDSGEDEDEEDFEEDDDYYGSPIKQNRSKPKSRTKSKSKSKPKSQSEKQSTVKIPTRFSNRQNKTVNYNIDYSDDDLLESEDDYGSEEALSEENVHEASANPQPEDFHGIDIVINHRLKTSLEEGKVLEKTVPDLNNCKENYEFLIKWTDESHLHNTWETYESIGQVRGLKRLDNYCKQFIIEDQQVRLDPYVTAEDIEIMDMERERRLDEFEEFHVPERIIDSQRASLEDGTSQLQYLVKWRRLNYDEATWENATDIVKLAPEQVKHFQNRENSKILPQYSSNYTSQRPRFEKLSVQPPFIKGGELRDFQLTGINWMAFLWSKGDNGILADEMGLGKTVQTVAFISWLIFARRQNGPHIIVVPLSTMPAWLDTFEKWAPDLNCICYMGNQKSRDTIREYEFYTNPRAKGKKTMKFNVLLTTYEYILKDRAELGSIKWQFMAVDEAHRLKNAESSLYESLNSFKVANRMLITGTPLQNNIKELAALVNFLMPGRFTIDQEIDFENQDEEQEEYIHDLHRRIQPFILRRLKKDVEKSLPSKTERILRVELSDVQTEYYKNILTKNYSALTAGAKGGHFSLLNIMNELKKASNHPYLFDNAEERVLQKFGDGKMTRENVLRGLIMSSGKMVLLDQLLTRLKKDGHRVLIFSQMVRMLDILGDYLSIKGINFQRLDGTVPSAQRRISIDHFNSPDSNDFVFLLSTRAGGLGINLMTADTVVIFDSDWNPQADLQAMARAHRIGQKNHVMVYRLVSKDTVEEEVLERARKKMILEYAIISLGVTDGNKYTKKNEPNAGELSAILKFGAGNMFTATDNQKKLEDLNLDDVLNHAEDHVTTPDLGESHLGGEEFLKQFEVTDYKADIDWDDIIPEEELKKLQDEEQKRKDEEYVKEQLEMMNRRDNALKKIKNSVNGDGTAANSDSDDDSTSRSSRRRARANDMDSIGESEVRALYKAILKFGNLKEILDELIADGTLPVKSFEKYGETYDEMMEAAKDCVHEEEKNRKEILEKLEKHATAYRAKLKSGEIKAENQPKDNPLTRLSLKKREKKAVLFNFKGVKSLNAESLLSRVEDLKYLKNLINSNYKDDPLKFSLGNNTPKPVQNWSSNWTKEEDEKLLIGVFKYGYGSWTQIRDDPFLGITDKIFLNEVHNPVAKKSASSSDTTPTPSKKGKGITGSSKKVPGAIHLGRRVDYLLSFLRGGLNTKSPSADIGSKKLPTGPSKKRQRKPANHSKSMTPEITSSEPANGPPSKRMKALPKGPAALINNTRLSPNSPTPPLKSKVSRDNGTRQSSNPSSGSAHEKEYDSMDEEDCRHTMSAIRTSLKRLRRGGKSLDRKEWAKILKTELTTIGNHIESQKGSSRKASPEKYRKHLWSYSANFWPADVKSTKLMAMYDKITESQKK
Chain of Protein translocase subunit SecA (Escherichia coli (strain K12)) (P10408 whole entry): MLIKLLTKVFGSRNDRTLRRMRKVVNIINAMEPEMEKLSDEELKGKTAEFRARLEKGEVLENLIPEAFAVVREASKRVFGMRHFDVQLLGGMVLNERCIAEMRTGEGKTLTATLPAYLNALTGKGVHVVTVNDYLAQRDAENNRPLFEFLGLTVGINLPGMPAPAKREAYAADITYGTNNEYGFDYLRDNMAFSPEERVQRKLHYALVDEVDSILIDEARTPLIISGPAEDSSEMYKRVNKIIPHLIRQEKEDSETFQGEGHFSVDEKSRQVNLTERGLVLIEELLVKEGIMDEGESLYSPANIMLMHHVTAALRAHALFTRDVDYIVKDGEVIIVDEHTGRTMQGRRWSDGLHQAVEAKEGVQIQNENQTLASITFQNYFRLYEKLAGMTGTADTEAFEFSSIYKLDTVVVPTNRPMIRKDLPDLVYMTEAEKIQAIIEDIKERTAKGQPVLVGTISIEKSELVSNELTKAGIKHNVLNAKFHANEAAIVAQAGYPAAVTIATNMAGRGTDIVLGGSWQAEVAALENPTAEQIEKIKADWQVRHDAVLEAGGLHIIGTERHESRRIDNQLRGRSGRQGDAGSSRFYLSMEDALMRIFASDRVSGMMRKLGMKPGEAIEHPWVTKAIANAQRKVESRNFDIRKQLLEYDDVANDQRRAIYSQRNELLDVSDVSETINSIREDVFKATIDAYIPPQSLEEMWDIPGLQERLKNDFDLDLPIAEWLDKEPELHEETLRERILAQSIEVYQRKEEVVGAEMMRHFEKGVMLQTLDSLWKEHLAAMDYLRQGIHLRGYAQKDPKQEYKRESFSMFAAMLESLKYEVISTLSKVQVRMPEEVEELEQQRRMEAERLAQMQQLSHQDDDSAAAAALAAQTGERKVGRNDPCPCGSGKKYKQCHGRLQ
Chain of Sialic acid-binding Ig-like lectin 9 (Homo sapiens) (Q9Y336 whole entry): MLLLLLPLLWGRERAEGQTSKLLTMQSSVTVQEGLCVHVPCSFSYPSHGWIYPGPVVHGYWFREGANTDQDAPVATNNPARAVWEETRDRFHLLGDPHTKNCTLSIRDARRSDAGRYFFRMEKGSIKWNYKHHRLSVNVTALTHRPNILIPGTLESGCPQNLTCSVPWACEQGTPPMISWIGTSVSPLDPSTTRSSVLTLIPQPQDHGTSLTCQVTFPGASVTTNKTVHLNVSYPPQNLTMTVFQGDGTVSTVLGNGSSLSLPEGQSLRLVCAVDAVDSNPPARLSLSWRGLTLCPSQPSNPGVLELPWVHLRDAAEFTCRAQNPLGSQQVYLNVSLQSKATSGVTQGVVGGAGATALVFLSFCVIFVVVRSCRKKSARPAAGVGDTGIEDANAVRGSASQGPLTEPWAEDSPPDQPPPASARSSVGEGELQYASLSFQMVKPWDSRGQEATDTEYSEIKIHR

`Cc1ccc(NC2CCN(C(=O)CC3CCCO3)CC2)nn1` (stereo unspecified): the Percent Effect in [1] is -3.13%; in [2], -5.41%; in [3] it was -10.4%; in assay [4], 8.84%; in assay [5], -2.17%; in [6], 2%. The Percent Effect in assay [7] was 1.8%; in assay [8], 5.87%; in [9] it was 1.48%; in assay [10], -8.64%; in assay [11], 0.857%.

For the compound `O=C(Nc1ccccc1OC(F)F)C1=NN(c2ccccc2)C(=O)CN1`, the Percent Effect in [1] was -1.64%; in assay [2], 10.1%; in assay [3] it was -3.73%; in [4], -7.92%; in [5], -3.87%; in assay [6] it was 3.04%. The Percent Effect was 8.11% in assay [7]; 8.86% in assay [8]; -0.493% in assay [9]; 11.4% in [10]; -4.54% in assay [11].

As for `CCN1CCN(S(=O)(=O)c2cc(Cl)c(Cl)cc2C)CC1`, the Percent Effect in [1] was -2.56%; in assay [2] it was 2.6%; in [3], 5.2%; in [4] it was 3.88%; in assay [5] it was -3.83%; in assay [6] it was -4.14%. For the same compound, the Percent Effect in assay [7] was -4.99%; in assay [8], -8.04%; in assay [9], -28%; in assay [10], 1.24%; in assay [11], 3.26%.

In the case of `Cc1nn(C)c(Cl)c1C1CCCN1CC(=O)NCc1ccccn1` (stereo unspecified), the Percent Effect was -0.227% in [1]; 1.27% in [2]; 8.81% in assay [3]; -1.21% in [4]; 0.513% in assay [5]; -0.215% in [6]. The Percent Effect in assay [7] was 12.2%; in assay [8], 22.5%; in assay [9], 4.17%; in [10], 10.1%; in assay [11] it was 3%.

`O=C(Cn1cnnn1)N1CCCCC1Cn1cccn1` (stereo unspecified): the Percent Effect in assay [1] is -4.89%; in assay [2], 5.06%; in [3], -3.21%; in [4], -2.69%; in [5], -6.52%; in assay [6] it was -3.04%. For the same compound, the Percent Effect was 0.901% in [7]; 25.2% in assay [8]; -3.45% in assay [9]; -11.4% in [10]; -5.05% in assay [11].

`COCCC1(CO)CCCN(Cc2ccc(F)c(C)c2)C1` (stereo unspecified): the Percent Effect is -3.62% in assay [1]; 0% in assay [2]; -3.75% in assay [3]; -6.12% in assay [4]; -0.88% in assay [5]; -1.24% in [6]. The Percent Effect in assay [7] is 2.15%; in [8] it was -4.5%; in assay [9] it was 3.23%; in assay [10], 1.24%; in assay [11], 2.9%.

Consider `Cn1ccnc1CN1CCC2(CC1)CC(Oc1cccnc1)C2`, for which the Percent Effect in assay [1] is -2.04%; in assay [2] it was 8%; in assay [3] it was 4.85%; in assay [4], 10.2%; in assay [5], -1.35%; in assay [6] it was -23.8%. For the same compound, the Percent Effect is 1.88% in assay [7]; 6.63% in assay [8]; 10.4% in [9]; 22.5% in assay [10]; -6.08% in assay [11].

Regarding `CN(C)c1nccc(N2CCO[C@H]3CN(CC4CCOCC4)C[C@H]32)n1`, the Percent Effect in [1] is 1.86%; in assay [2], 11%; in assay [3], -5.46%; in [4], 12.4%; in [5], 4.37%; in [6] it was -3.59%. The Percent Effect was 10.5% in assay [7]; 30.6% in assay [8]; 4.17% in assay [9]; 18.5% in assay [10]; -7.93% in [11].

`CS(=O)(=O)c1ccc(CNCC2CCN(CCO)CC2)cc1`: the Percent Effect in assay [1] was -6.48%; in assay [2] it was 0%; in [3] it was -13.5%; in assay [4], 3.88%; in assay [5], -4.9%; in assay [6], -3.64%. Also, the Percent Effect in assay [7] is 6.03%; in assay [8], 21.2%; in [9], -2.15%; in assay [10], -5%; in assay [11] it was -3.22%.

Turning to `CC(C)c1nc(C2CCCN(C(=O)Cc3cccnc3)C2)no1` (stereo unspecified), the Percent Effect is -0.76% in [1]; 16.2% in [2]; -13.3% in assay [3]; -2.67% in assay [4]; -10.3% in assay [5]; -1.6% in [6]. The Percent Effect was 2.16% in [7]; 25.4% in assay [8]; 5.42% in assay [9]; 6.17% in assay [10]; -2.89% in assay [11].

As for `Cn1ncc2c(=O)[nH]c(CN3CCC(Cc4ccccc4)CC3)nc21`, the Percent Effect is -4.67% in assay [1]; 10.5% in assay [2]; -7.07% in [3]; 0.445% in [4]; 8.87% in assay [5]; 3.6% in [6]. Further, the Percent Effect was 7.7% in [7]; -0.345% in assay [8]; 9.36% in [9]; 25.9% in [10]; -10.4% in assay [11].
